# Test results from the supplement of paper PMC10849652.
# About 8,800 targets were measured; listed, in parts, are those with a hit and a random draw of the rest. About 0.5% of all pairs of compound and target were hits. A number with no mark means an inactive call.
# Experiments:
# Assay in all cases: log2 fold change, soluble protein after heating vs DMSO (PISA); higher = thermal stabilisation; K562 lysate, 10 uM; active = over 0.2 and 3.5 SD of the protein, either way, in both replicates (recomputed)
# [1] = compound: NCC(=O)Nc1ccc(-n2nc(C(F)(F)F)cc2-c2ccc3c(ccc4ccccc43)c2)cc1
# How it was run: (§1)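 K562 pellets were dounce-homogenised in PBS pH 7.4 with 1 mM MgCl2, and the crude extract at 1 mg/mL protein was treated with 10 μM compound for 30 min. Aliquots were heated for 3 min across 48°C-58°C, pooled, and brought to 0.5% NP-40 at 4°C; soluble protein was the supernatant after 21,000xg for 90 min. Soluble protein was quantified by TMTpro 16plex LC-MS/MS with channel sums equalised, and reported as log2 fold change in thermal stability against DMSO controls, with values from duplicates.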
# vorinostat = compound: O=C(CCCCCCC(=O)Nc1ccccc1)NO [vorinostat]
# How it was run: as §1
# silmitasertib = compound: O=C(O)c1ccc2c(c1)nc(Nc1cccc(Cl)c1)c1ccncc12 [silmitasertib]
# How it was run: as §1
# [2] = compound: O=C1NC(=O)C(c2cnc3ccccn23)=C1c1cn2c3c(cc(F)cc13)CN(C(=O)N1CCCCC1)CC2
# How it was run: as §1
# entospletinib = compound: c1cn2cc(-c3ccc4cn[nH]c4c3)nc(Nc3ccc(N4CCOCC4)cc3)c2n1 [entospletinib]
# How it was run: as §1
# UniProt O95714, sequence (O95714 whole entry, looked up): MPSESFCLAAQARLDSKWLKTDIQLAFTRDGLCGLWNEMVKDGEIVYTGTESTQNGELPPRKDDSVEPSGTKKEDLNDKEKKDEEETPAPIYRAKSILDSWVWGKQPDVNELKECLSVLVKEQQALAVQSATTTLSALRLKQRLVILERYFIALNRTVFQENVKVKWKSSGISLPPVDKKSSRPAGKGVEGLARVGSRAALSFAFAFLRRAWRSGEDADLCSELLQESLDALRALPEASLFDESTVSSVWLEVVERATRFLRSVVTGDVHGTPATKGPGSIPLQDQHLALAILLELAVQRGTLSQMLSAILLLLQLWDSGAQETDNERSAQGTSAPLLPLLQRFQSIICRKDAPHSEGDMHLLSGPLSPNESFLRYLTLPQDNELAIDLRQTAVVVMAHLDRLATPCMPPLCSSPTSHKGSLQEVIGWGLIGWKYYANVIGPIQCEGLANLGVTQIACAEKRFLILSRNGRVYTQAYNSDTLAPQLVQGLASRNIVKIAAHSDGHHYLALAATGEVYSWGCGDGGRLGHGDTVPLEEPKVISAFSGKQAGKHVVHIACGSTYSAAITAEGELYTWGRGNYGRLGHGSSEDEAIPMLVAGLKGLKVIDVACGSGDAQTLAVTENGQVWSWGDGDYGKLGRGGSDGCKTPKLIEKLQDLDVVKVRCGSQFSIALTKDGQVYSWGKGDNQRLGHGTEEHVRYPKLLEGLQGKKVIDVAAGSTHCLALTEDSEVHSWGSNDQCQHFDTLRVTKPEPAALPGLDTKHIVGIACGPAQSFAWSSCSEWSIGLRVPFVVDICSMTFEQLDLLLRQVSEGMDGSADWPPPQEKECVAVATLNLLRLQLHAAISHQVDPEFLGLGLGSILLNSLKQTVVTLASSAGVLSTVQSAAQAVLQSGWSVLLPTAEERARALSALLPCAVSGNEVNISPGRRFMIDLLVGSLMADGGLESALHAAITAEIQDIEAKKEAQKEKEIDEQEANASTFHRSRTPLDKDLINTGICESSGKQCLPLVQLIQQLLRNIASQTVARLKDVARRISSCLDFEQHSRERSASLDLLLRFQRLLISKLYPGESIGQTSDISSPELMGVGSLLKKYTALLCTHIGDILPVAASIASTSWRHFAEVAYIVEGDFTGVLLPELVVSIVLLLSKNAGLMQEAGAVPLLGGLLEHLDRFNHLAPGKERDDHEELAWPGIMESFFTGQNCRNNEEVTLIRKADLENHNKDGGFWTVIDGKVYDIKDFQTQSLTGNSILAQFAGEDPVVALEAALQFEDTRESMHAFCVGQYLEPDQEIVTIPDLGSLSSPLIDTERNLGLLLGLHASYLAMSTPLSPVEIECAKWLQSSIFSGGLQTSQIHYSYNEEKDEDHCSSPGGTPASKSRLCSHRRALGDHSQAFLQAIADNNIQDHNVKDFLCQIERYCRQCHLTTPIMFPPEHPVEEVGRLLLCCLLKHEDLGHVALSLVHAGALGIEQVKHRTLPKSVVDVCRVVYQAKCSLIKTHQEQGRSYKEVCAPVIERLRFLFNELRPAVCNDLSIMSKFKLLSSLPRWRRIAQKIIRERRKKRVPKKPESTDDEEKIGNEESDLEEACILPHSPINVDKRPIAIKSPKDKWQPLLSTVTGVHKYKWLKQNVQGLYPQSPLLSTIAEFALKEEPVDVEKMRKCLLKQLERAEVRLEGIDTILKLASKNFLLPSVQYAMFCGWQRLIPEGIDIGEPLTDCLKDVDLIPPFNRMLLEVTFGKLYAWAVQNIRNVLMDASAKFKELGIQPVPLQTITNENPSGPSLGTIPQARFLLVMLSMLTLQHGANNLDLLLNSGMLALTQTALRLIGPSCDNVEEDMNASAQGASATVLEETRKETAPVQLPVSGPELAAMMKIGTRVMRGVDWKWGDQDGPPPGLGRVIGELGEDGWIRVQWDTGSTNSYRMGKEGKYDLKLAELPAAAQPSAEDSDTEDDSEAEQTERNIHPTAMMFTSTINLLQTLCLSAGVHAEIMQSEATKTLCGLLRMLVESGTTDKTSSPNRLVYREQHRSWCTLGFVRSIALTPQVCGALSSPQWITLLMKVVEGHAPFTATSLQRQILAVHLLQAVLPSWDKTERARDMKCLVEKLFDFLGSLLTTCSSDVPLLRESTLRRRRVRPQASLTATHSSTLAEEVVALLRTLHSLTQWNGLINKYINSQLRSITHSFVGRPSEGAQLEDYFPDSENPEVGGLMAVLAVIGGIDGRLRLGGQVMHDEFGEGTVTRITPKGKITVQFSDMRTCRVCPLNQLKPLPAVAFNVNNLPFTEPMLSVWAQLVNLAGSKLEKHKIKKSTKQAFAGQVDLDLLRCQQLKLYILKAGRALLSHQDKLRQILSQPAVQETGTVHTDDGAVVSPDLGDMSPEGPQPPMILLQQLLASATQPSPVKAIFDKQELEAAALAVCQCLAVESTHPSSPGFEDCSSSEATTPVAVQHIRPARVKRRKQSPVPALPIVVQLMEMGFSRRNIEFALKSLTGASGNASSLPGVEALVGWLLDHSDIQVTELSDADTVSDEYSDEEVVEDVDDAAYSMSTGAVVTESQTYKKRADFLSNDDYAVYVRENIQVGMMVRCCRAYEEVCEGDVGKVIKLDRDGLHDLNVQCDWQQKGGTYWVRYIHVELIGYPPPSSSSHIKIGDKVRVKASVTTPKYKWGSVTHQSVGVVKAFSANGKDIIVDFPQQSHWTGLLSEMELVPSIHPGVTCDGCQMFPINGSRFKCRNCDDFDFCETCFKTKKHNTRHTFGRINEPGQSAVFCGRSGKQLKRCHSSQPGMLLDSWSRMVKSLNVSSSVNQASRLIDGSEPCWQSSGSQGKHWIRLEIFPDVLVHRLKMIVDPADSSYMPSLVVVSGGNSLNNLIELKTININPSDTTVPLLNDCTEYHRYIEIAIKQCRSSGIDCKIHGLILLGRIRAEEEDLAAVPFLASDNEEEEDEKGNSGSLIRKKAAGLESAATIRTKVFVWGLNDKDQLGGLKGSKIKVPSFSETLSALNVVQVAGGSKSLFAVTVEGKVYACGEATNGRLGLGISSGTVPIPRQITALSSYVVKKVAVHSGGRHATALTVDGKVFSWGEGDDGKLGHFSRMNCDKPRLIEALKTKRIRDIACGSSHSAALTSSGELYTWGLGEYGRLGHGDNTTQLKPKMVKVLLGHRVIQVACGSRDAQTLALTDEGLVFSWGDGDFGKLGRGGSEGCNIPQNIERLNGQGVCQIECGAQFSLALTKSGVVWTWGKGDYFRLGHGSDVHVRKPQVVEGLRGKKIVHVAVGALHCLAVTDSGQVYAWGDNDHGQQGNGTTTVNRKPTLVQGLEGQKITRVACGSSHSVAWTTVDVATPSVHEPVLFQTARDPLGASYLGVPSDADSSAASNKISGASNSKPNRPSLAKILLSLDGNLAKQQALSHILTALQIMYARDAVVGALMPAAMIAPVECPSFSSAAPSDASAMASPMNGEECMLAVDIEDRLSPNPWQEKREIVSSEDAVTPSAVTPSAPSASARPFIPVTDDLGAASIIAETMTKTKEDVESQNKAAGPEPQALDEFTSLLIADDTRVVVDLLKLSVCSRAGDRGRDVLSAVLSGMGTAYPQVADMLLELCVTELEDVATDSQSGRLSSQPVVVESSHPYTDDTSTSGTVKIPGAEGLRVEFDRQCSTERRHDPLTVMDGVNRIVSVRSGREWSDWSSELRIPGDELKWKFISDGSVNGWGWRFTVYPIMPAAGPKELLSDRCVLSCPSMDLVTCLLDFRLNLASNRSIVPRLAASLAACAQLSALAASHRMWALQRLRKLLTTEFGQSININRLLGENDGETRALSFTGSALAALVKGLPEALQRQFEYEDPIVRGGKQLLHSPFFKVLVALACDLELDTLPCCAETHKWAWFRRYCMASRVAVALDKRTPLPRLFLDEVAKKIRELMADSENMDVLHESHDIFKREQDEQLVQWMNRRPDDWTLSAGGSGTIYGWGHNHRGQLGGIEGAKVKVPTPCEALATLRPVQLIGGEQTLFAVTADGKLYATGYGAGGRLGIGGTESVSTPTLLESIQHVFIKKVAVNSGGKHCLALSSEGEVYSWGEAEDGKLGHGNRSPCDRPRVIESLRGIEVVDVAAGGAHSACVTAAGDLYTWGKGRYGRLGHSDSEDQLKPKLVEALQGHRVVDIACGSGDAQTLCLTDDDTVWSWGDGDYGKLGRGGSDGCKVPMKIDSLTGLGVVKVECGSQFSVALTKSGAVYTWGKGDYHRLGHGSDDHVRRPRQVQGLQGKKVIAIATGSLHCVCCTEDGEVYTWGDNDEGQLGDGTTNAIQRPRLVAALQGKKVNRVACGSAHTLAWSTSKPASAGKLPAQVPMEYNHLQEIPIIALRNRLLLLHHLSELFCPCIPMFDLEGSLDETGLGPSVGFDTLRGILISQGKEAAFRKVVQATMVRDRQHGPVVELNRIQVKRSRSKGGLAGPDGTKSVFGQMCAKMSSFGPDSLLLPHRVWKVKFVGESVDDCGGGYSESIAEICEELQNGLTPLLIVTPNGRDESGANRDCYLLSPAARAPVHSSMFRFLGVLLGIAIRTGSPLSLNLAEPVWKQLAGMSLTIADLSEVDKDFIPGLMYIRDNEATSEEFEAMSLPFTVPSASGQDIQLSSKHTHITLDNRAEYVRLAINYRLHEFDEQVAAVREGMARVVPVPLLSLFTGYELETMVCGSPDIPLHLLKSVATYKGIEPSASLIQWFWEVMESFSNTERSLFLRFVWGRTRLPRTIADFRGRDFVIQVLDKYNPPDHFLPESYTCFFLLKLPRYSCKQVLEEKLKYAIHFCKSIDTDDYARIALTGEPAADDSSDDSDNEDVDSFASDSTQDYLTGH
# UniProt Q8NC54, sequence (Q8NC54 whole entry, looked up): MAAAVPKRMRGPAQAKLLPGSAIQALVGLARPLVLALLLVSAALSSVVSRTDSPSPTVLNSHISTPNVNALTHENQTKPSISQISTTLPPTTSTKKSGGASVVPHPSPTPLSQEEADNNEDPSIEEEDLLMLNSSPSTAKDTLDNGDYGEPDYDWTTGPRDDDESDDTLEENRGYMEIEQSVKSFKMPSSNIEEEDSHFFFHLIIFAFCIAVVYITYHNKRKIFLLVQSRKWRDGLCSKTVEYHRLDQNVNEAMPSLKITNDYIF
Target,log2 fold change [1],log2 fold change (vorinostat),log2 fold change (silmitasertib),log2 fold change [2],log2 fold change (entospletinib)
GSTM4 (UniProt Q03013),0.025,0.015,0.301 (active),0.012,-0.03
INTS10 (UniProt Q9NVR2),0.027,-0.438 (active),0.047,0.002,0.006
GSK3A (UniProt P49840),-0.019,0.265,0.382,0.456,0.014
HSD17B10 (UniProt Q99714),0.04,-0.826 (active),-0.011,-0.025,-0.004
"HDLBP, A0A024R4E5",0.009,-0.427 (active),-0.013,0.004,0.009
HMGN5 (UniProt P82970),-0.014,0.14,0.002,-0.005,0.002
IMMT (UniProt C9J406),-0.084,0.174,0.092,-0.002,-0.172
GSTZ1 (UniProt G3V4T6),0.088,0.167,-0.002,-0.015,-0.031
IMPACT (UniProt Q9P2X3),0.019,-0.125,-0.096,-0.082,-0.027
GUSB (UniProt P08236),0.021,0.043,0.015,-0.026,-0.029
INF2 (UniProt Q27J81),-0.023,-0.333 (active),-0.027,0.018,-0.09
HTT (UniProt P42858),-0.029,-0.331 (active),0.04,0,-0.042
HDAC6 (UniProt Q9UBN7),-0.039,0.513 (active),0.016,-0.047,0.007
GLUD2 (UniProt P49448),0.297 (active),0.096,0.022,0.026,-0.084
GTF3C3 (UniProt Q9Y5Q9),-0.007,-0.291 (active),0.018,0.011,-0.052
GPX4 (UniProt P36969),-0.007,-0.306 (active),0.017,-0.023,0.037
HSPB1 (UniProt P04792),0.019,-0.013,-0.027,-0.001,0.013
KCTD20 (UniProt Q7Z5Y7),-0.137,-0.323 (active),0.035,0.053,0.091
GMIP (UniProt Q9P107),-0.018,-0.302 (active),0.058,0.021,-0.038
INTS14 (UniProt Q96SY0),-0.008,-0.311 (active),0.002,0.023,0.026
HNRNPUL1 (UniProt Q9BUJ2),-0.02,0.122,0.012,-0.022,-0.02
HADHB (UniProt P55084),0.047,-0.199,-0.033,0.269,0.063
IMPDH2 (UniProt P12268),0.002,-1.14 (active),0.004,0.004,0.014
GSTCD (UniProt Q8NEC7),-0.025,-0.356 (active),0.024,-0.027,-0.066
KDM5C (UniProt P41229),0.039,-0.282 (active),0.015,0,0.003
HS1BP3 (UniProt Q53T59),0.03,0.139,-0.038,-0.027,-0.033
H4C1 (UniProt P62805),0.043,0.09,0.007,-0.038,-0.057

Target,log2 fold change [1],log2 fold change (vorinostat),log2 fold change (silmitasertib),log2 fold change [2],log2 fold change (entospletinib)
INPPL1 (UniProt O15357),0.025,-0.528 (active),0.057,0.017,-0.015
H2AFY (UniProt O75367),0.008,0.142,-0.029,-0.02,0.079
GOLPH3L (UniProt Q9H4A5),-0.061,-0.035,-0.002,0.047,0.048
HDAC3 (UniProt O15379),-0.016,-0.264 (active),-0.027,-0.008,0
IGF2BP2 (UniProt Q9Y6M1),-0.016,-0.239 (active),0.088,0,0.026
GOLGA6B (UniProt A6NDN3),0.019,0.117,-0.002,0.353 (active),-0.084
HLCS (UniProt P50747),-0.048,-0.054,-0.012,0.004,0.009
HDAC10 (UniProt Q969S8),0.147,0.211,0.156,-0.032,0.053
HMGB2 (UniProt P26583),0.004,0.122,-0.052,0.047,0.003
KCT2 (UniProt Q8NC54),0.015,0.157,0.005,-0.04,-0.026
HNRNPAB isoform 3 (UniProt Q99729),0.067,0.189,-0.01,0.008,-0.019
HAUS4 (UniProt Q9H6D7),-0.022,-0.255 (active),0.045,-0.017,-0.018
GRK6 isoform 2 (UniProt P43250),0.001,-0.227,0.48 (active),-0.012,-0.123
HSPA8 (UniProt E9PK54),0.068,-0.004,-0.037,-0.022,0.012
IGF2BP3 (UniProt O00425),-0.012,-0.305 (active),0.025,0,0.006
KHDRBS1 (UniProt Q07666),0.005,-0.583 (active),0.018,0.016,0.008
IMPDH1 isoform 6 (UniProt P20839),0.029,-0.897 (active),-0.003,0.004,0.023
GSK3B isoform 2 (UniProt P49841),0.02,0.253,0.421,0.657,0.05
HERC2 (UniProt O95714),0.04,-0.006,-0.076,-0.009,0.014
HECTD3 (UniProt Q5T447),-0.015,-0.253 (active),0.109,-0.02,0.022
GLYR1 (UniProt Q49A26),-0.006,-0.033,-0.022,-0.007,-0.041
INTS3 (UniProt Q68E01),0.049,-0.244 (active),0.015,-0.063,0.009
HMBOX1 isoform 5 (UniProt Q6NT76),0.004,0.093,0.025,0.02,-0.063
IARS (UniProt P41252),0.014,-0.325 (active),0.046,-0.008,0.031
GON4L (UniProt Q3T8J9),-0.051,-0.162,0.066,-0.076,0.067
GOLGA1 (UniProt Q92805),0.048,0.07,0.01,-0.076,-0.014
GMPS (UniProt P49915),0.017,-0.553 (active),0.028,0.002,0.01
